Laboratory results: PubChem BioAssay (NCI)
This is part of a sample that, as a whole, favours compounds with a hit. Of some 83,000 tested, about 20% had one in any assay.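 Step 1: grow cells in 96-well plates. Step 2: add test compound at a single concentration. Step 3: incubate 48 h. Step 4: record percent growth.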 Values without a mark were called inactive. Calls of active or inactive are those of the source. Rule for the calls: active = growth percent below 10; inactive = the rest. *1 amine or outer side, *2 acyl side, *3 side chain or, on linkers, in order; H or OH if unused. Where a SMILES comes first, the peptide text is derived from it. [ ]: non-standard residue; d: D form. The star is where a group is joined. X5 = CCC(=O)CC1CC(C)CC(C(=O)[*:2])N1[*:1]; X4 = CCCCCCCCC(C)C(=O)*; Aib = CC(C)(N)C(=O)O; X6 = CC(CN(C)CCO)N*

What was measured:
Assay in all cases: NCI-60 one-dose screen, 48 h (100 = growth as untreated, 0 = no growth, -100 = all killed)
Settings in all cases: 10 µM unless noted
NCI-H23 lung = test system: NCI-H23 lung
NCI-H322M lung = test system: NCI-H322M lung
HOP-62 NSCLC = test system: HOP-62 NSCLC
NCI-H460 lung = test system: NCI-H460 lung
HOP-92 NSCLC = test system: HOP-92 NSCLC
NCI-H522 lung = test system: NCI-H522 lung
A549/ATCC NSCLC = test system: A549/ATCC NSCLC
786-0 renal = test system: 786-0 renal
COLO 205 colon = test system: COLO 205 colon
DU-145 prostate = test system: DU-145 prostate
K-562 leukemia = test system: K-562 leukemia
MALME-3M melanoma = test system: MALME-3M melanoma
MDA-MB-231 breast = test system: MDA-MB-231 breast
RXF 393 renal = test system: RXF 393 renal
SF-268 CNS = test system: SF-268 CNS
SF-295 CNS = test system: SF-295 CNS
SF-539 CNS = test system: SF-539 CNS
UACC-257 melanoma = test system: UACC-257 melanoma
NCI-H226 lung = test system: NCI-H226 lung
M14 melanoma = test system: M14 melanoma

Row | SMILES | growth (NCI-H23 lung) | growth (NCI-H322M lung) | growth (HOP-62 NSCLC) | growth (NCI-H460 lung) | growth (HOP-92 NSCLC) | growth (NCI-H522 lung) | growth (A549/ATCC NSCLC) | growth (786-0 renal) | growth (COLO 205 colon) | growth (DU-145 prostate) | growth (K-562 leukemia) | growth (MALME-3M melanoma) | growth (MDA-MB-231 breast) | growth (RXF 393 renal) | growth (SF-268 CNS) | growth (SF-295 CNS) | growth (SF-539 CNS) | growth (UACC-257 melanoma) | growth (NCI-H226 lung) | growth (M14 melanoma)
1 | O=C(Cc1ccccc1)C(F)(F)F | 103% | 94.2% | 102% | 103% | 104% | 107% | 105% | 94% | 104% | 103% | 94.5% | 99.4% | 96.5% | 104% | 98.9% | 101% | 97% | 18.1% |  | 
2 | CN1CCC(c2ccccc2)(c2ccccc2)C(=O)C1 | 80.1% |  | 107% | 98% | 89% |  |  | 86.7% | 98.4% | 102% | 65.6% | 90.7% |  | 95.7% | 104% | 85.8% | 94.3% | 95% | 67.7% | 92.4%
3 | Nc1ccc(C(=O)/C=C/c2ccccc2)cc1 | 96.5% |  |  | 100% | 88.3% | 80.8% | 91.5% | 86.2% | 119% | 62.1% | 14.3% | 93.9% | 98.2% | 104% | 85.8% | 101% | 102% | 108% | 105% | 80.4%
4 | CN(C)c1ccc(/C=C/c2nccc3ccccc23)cc1 | 81.9% |  | 87.9% | 74.3% | 68.2% |  | 85.6% | 103% | 91.4% | 101% | 92.8% | 110% | 51.3% | 102% | 97.2% | 79.1% | 99% |  | 71.6% | 88.8%
5 | O=C(O)c1cc2c(s1)C(=O)c1sccc1C2=O | -41.9% (active) | 85.9% | -89% (active) | 104% | 54.4% | -63.4% (active) | 28.7% | 93.2% | 104% | -100% (active) | -1.53% (active) | -98.9% (active) | 75% | 34.2% | 45.2% | 57.4% | -66.1% (active) | 48.3% |  | -96.3% (active)
6 | O=C1/C(=C/c2ccccn2)CCc2ccccc21 | 105% |  | 113% | 102% | 91.5% |  | 99.3% | 101% |  | 103% | 7.2% (active) | 103% | 106% | 107% | 102% | 96.8% | 95.4% | 105% | 98.2% | 108%
7 | CCC[CH2][Sn]1([CH2]CCC)[O]C2C(CO)OC(n3ccc(N)nc3=O)C2[O]1 (stereo not drawn) | -42.1% (active) | 33.3% | 22.7% | 12.1% | -56.3% (active) | -78.9% (active) | 68.1% | -89.9% (active) | -79.4% (active) | 2.15% (active) | -17.7% (active) | -71.7% (active) | -68.8% (active) |  | -89.2% (active) |  | -64.2% (active) | -87.3% (active) |  | -47.2% (active)
8 | Oc1c(Cl)cc(Cl)cc1C(c1cc(Cl)cc(Cl)c1O)C(Cl)(Cl)Cl | -19.9% (active) |  | -6.29% (active) | -20.7% (active) |  | -12.8% (active) | 1.48% (active) | 9.47% (active) | -90.9% (active) | 19.3% | 9.05% (active) | -27% (active) | -25.1% (active) | -30.7% (active) | 11.6% |  | 4.37% (active) | -24.9% (active) | 5.37% (active) | 17.9%
9 | CCCCCCCCC(C)C(=O)N1CCCC1C(=O)N1C(CC(=O)CC)CC(C)CC1C(=O)NC(C)C(=O)NC(C)(C)C(=O)NC(C)(C)C(=O)NC(C(=O)NC(C)C(=O)NC(C)(C)C(=O)NC(C)(C)C(=O)NC(C)CN(C)CCO)C(C)CC (stereo not drawn) (X4-P[X5]A[Aib][Aib]IA[Aib][Aib]-X6; configuration not given here) | 195% | 21.2% | -81.5% (active) | -83.7% (active) | -23.8% (active) | -62.9% (active) | -62% (active) | -53.7% (active) | -75.9% (active) | -84.4% (active) | -52.1% (active) | 13.5% | -94.1% (active) | -56.5% (active) | -15.4% (active) | -26.2% (active) | -77% (active) | -72.1% (active) |  | 
10 | CCOC(=O)c1cc(CC)sc1NC(=O)CC(C)=O | 43.2% | 95.3% | 73% | 50.9% | 59% | 34.4% | 78% | 54.5% | 90.2% | 48.2% | 21.8% | 62.2% | 54.9% | 61.7% | 60.1% | 43.2% | 56.1% | 95.6% |  | 88.6%
11 | Cc1cc2nc(CC(=O)c3ccncc3)c(=O)[nH]c2cc1C | 94.2% |  | 95% | 95.2% | 92.8% |  | 98.5% | 87.7% | 130% | 100% | 91.1% | 109% |  | 96.4% | 94.2% | 92% | 60.8% | 107% | 87.4% | 106%
12 | O=S(=O)(O)c1cnccn1 | 97.6% |  | 71.6% |  | 94.2% | 96% | 73.9% | 97.8% | 107% | 110% | 106% | 108% | 108% | 114% | 102% | 101% | 97.2% |  | 104% | 100%
13 | C[C@@]1(CO)[C@H](O)CC[C@@]2(C)[C@H]1CC[C@H]1C[C@@H]3C[C@@]12CC[C@@]3(O)COC(=O)CN | 21.5% | 78.1% | 37.6% | 12% | 45.4% | 49% | 3.43% (active) | 14.9% | 47% | 9.57% (active) | 34.2% | 77.4% | 92% | 5.23% (active) | 50.5% | 8.57% (active) | -13.9% (active) | 21% |  | 42.4%
14 | COc1cc(OC)c(/C=C/c2c3ccccc3cc[n+]2C)c(OC)c1 | 17.3% |  | 35.3% | 10.8% | 36.6% |  | 14.7% | 62.8% | -35.3% (active) | 36.5% | 5.35% (active) | 33.3% | 42.4% |  | 26.3% | -32.3% (active) | 31.9% | -16.7% (active) | 33.3% | 41.7%
15 | CC(=O)OC1CC2CCC1(C)C2(C)C (stereo not drawn) | 104% |  |  | 105% | 84.1% |  | 101% | 111% | 108% | 110% |  | 98.7% | 101% | 114% | 104% | 94.5% | 104% | 99.6% | 103% | 106%
16 | CCN1CCCC(Nc2cc(C)nc(/N=C(/N)Nc3ccc(Cl)c(Cl)c3)n2)C1 (stereo not drawn) | 33.2% | -17.1% (active) | -7.52% (active) | -18.8% (active) | -68.4% (active) | -69.5% (active) | -25.1% (active) | -82.7% (active) | -77.6% (active) | 30.3% | -69.2% (active) | -70.6% (active) | -56.6% (active) | -81.3% (active) | -54.4% (active) |  | -73.7% (active) | -84.9% (active) |  | -77.9% (active)
17 | CCCCC(C=O)(C=C=C(C)C)CC (stereo not drawn) | 112% | 101% | 120% | 105% | 86.4% | 95.5% | 94.3% | 99.1% | 110% | 113% | 111% | 97.7% | 114% | 106% | 102% | 95% | 98% | 98.1% |  | 102%
18 | COC(=O)C(=[N+]=[N-])C(=O)c1ccc([N+](=O)[O-])o1 | 77.6% | 103% | 89.7% | 94% | 83.1% | -61.8% (active) | 65.2% | 107% | 23% | 104% | 81.6% | 25.4% | 97.6% | 81.3% | 92.4% | 108% | 104% | 61.5% |  | 89.6%
